Results from PubChem BioAssay (Tox21).
Records with an inconclusive call do not appear. Activity calls are given as the source filed them. Unless noted, the call rests on the fitted dose curve; in most records, active means well fitted curve in the direction sought with a large enough effect in the repeat runs; inconclusive means weak or mixed curves; inactive means no such curve, though single readings can be large; an effect the other way counts as inactive or inconclusive.

Columns and labels:
[1] = qHTS assay to identify aromatase inhibitors - cell viability counter screen (AID 743084);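 further: cells stimulated with testosterone during compound exposure; nearly all actives have a fitted effect of over 55% in size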
[2] = target: Aryl hydrocarbon receptor (Homo sapiens) (UniProt P35869); experiment: qHTS assay to identify small molecule that activate the aryl hydrocarbon receptor (AhR) signaling pathway (AID 743085); further: nearly all actives have a fitted effect of over 15% in size; further: potency means the concentration at half of the fitted maximal effect;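 on activation: HG2L7.5c1 human HepG2 liver cells with stably integrated DRE-driven firefly reporter; series mostly up to about 70 µM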
Chain of Aryl hydrocarbon receptor (Homo sapiens) (P35869 whole entry, looked up): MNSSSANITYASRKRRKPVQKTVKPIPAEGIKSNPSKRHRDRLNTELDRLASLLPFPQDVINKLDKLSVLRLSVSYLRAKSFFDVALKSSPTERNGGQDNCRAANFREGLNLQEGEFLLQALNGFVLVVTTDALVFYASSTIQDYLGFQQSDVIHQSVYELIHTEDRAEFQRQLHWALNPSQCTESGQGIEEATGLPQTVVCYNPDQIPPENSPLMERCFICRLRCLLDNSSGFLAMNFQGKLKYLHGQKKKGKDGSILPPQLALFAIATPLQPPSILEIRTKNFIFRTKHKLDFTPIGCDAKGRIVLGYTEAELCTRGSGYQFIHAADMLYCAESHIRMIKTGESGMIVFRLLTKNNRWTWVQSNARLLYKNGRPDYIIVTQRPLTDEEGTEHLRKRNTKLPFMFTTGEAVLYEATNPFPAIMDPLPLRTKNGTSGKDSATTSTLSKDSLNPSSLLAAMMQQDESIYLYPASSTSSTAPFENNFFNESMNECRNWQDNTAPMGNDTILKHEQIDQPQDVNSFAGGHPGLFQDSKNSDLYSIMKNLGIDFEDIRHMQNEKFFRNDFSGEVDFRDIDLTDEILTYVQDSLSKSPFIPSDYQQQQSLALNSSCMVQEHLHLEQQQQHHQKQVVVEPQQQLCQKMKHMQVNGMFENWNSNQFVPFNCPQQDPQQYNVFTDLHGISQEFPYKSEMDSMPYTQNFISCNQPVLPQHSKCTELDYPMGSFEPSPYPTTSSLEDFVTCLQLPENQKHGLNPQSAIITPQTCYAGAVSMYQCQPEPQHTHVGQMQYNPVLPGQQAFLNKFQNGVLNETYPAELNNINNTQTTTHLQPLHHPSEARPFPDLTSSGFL
Method in brief: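 Compounds were tested in HepG2 hepatocellular carcinoma cells harbouring a stably integrated luciferase gene under control of 20 DREs. Increased reporter signal after 24 h treatment at 37C was taken as AhR activation.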

[3] = qHTS assay to identify small molecule that activate the aryl hydrocarbon receptor (AhR) signaling pathway - cell viability counter screen (AID 743086);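 further: HepG2 liver cells carrying the AhR DRE luciferase reporter; series mostly up to about 70 µM; nearly all actives have a fitted effect of over 45% in size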
Method in brief: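 HepG2-AhR-luc (HG2L7.5c1) cells, 4000/well, were preincubated 5 h at 37C, exposed to compound in qHTS format for 24 hr at 37C, then given CellTiter-Fluor for 30 min; viability was read as fluorescence in the reporter wells.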

[4] = target: Peroxisome proliferator-activated receptor gamma (Homo sapiens) (UniProt P37231); experiment: qHTS assay to identify small molecule agonists of the peroxisome proliferator-activated receptor gamma (PPARg) signaling pathway (AID 743094; active means well fitted activation curve with a large enough effect in the signal ratio in the repeat runs, not every such curve was filed as active; the % refers to the signal ratio)
Chain of Peroxisome proliferator-activated receptor gamma (Homo sapiens) (P37231 whole entry, looked up): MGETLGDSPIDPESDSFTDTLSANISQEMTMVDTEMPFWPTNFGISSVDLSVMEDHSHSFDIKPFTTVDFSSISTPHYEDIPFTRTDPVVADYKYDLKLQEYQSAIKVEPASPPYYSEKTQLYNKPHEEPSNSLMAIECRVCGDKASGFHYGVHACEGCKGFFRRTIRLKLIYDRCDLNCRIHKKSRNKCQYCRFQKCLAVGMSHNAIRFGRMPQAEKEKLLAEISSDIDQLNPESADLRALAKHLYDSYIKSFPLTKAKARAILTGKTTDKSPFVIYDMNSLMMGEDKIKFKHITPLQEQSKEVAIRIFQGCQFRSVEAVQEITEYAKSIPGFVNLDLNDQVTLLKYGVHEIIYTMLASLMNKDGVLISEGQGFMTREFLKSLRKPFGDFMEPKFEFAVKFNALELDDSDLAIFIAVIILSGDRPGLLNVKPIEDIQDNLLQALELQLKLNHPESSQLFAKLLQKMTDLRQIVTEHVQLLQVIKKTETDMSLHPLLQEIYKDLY
Method in brief: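 GeneBLAzer PPARg UAS-bla HEK293H cells carrying a stably integrated beta-lactamase reporter were pre-incubated 5 h at 37C, then exposed to compounds in DMSO for 17 h at 37C; LiveBLAzer B/G FRET substrate was added for 1 h at room temperature and fluorescence read.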

[5] = target: Peroxisome proliferator-activated receptor gamma (Homo sapiens) (UniProt P37231); experiment: qHTS assay to identify small molecule antagonists of the peroxisome proliferator-activated receptor gamma (PPARg) signaling pathway (AID 743191; calls by dose curve; further: series mostly up to about 63 µM; nearly all actives have a fitted effect of over 30% in size)
Method in brief: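 GeneBLAzer PPARg UAS-bla HEK293H cells carrying a UAS-driven beta-lactamase reporter were plated at 3000 cells/well, preincubated 5 h at 37C, then given compound for 17 h at 37C; LiveBLAzer B/G FRET substrate was read after 1 h at room temperature.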

[6] = qHTS assay to identify small molecule antagonists of the peroxisome proliferator-activated receptor gamma (PPARg) signaling pathway - cell viability counter screen (AID 743194); further: nearly all actives have a fitted effect of over 55% in size
Method in brief: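 PPARg-UAS-bla HEK293H cells were plated, rested 5 h at 37 C, then treated with compounds plus rosiglitazone (50 nM final) for 17 h at 37 C; viability was then read by CellTiter-Glo luminescence after 30 min at room temperature.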

[7] = qHTS assay for small molecule agonists of the antioxidant response element (ARE) signaling pathway (AID 743202; active means well fitted activation curve with a large enough effect in the signal ratio in the repeat runs, not every such curve was filed as active; the % refers to the signal ratio)
Method in brief: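 Compounds delivered in DMSO to ARE-bla HepG2 cells (2,000 cells/well, pre-incubated 5 h) and left 16 h at 37 C. LiveBLAzer B/G FRET substrate then added for 2 h at RT before fluorescence reading.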

[8] = qHTS assay for small molecule agonists of the antioxidant response element (ARE) signaling pathway - cell viability counter screen (AID 743203; calls by dose curve; further: nearly all actives have a fitted effect of over 55% in size)
Method in brief: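 CellSensor ARE-bla HepG2 cells, 2,000 per well, rested 5 hrs at 37C/5% CO2, then exposed to compound in DMSO for 16 hrs; viability read as CellTiter-Glo luminescence after 30 min at room temperature, in the reporter wells.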

[9] = qHTS assay for small molecule activators of the heat shock response signaling pathway - cell viability counter screen (AID 743209); further: nearly all actives have a fitted effect of over 50% in size
Method in brief: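 CellSensor HSE-bla HeLa cells, plated overnight at 37 C/5% CO2, were exposed to compounds in DMSO for 5 h at 37 C. Viability was then read in the same wells by CellTiter-Glo luminescence after 30 min at room temperature.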

[10] = qHTS assay for small molecule activators of the heat shock response signaling pathway (AID 743210; active means well fitted activation curve with a large enough effect in the signal ratio in the repeat runs, with a control signal flat, not every such curve was filed as active; the % refers to the signal ratio;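 further: HeLa cells with beta-lactamase reporter driven by heat shock elements; series mostly up to about 63 µM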)
Method in brief: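 Reporter gene assay: HeLa cells stably bearing an HSE-bla construct, compound treatment 5 h at 37 C, LiveBLAzer substrate 2.5 h at RT, fluorescence intensity.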

[11] = qHTS assay to identify small molecule agonists of the peroxisome proliferator-activated receptor delta (PPARd) signaling pathway - cell viability counter screen (AID 743211); further: nearly all actives have a fitted effect of over 55% in size
Method in brief: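 Counter screen for cytotoxicity run in parallel with the PPARd reporter screen. Beta-lactamase reporter HEK293H cells exposed to compounds 17 h; ATP-based CellTiter-Glo luminescence quantified viability.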

[12] = qHTS assay to identify small molecule agonists of the farnesoid-X-receptor (FXR) signaling pathway - cell viability counter screen (AID 743218); further: nearly all actives have a fitted effect of over 45% in size
Method in brief: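 FXR-UAS-bla HEK 293T cells, plated 5 h at 37 C, were exposed to compounds for 16 h at 37 C. CellTiter-Glo was then added to the same wells as the bla readout; luminescence read after 30 min at room temperature.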

[13] = qHTS assay to identify small molecule antagonists of the farnesoid-X-receptor (FXR) signaling pathway - cell viability counter screen (AID 743221; active means well fitted cell-killing curve with a large enough effect in the repeat runs, not every such curve was filed as active; further: nearly all actives have a fitted effect of over 50% in size)
Method in brief: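 Multiplexed counter screen: viability of FXR-bla HEK 293T cells under agonist stimulation by chenodeoxycholic acid (50 uM, final) and test compound for 16 h at 37 C, measured by CellTiter-Glo luminescence in the reporter wells.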

[14] = target: Peroxisome proliferator-activated receptor delta (Homo sapiens) (UniProt Q03181); experiment: qHTS assay to identify small molecule antagonists of the peroxisome proliferator-activated receptor delta (PPARd) signaling pathway (AID 743215; active means well fitted inhibition curve with a large enough effect in the signal ratio in the repeat runs, not every such curve was filed as active; the % refers to the signal ratio;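 further: cells stimulated with agonist L165041 at 300 nM final during compound exposure; series mostly up to about 62 µM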)
Chain of Peroxisome proliferator-activated receptor delta (Homo sapiens) (Q03181 whole entry, looked up): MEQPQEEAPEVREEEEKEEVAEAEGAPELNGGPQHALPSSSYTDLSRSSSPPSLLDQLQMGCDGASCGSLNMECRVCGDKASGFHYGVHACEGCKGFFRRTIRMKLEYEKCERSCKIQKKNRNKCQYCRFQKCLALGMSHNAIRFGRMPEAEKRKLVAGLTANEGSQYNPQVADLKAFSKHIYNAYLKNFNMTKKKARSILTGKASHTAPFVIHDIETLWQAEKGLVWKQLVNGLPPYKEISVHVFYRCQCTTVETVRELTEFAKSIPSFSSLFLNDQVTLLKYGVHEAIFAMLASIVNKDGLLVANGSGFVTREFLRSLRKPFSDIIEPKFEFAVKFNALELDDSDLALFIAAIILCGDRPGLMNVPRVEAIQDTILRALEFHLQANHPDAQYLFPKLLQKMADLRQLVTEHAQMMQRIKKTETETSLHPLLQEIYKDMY
Method in brief: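 PPARd UAS-bla HEK293H cells were pre-incubated 5 h at 37 C, then given test compounds in DMSO plus agonist L165041 (300 nM final). After 17 h at 37 C, beta-lactamase FRET substrate was added; fluorescence read after 2 h at room temperature.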

[15] = target: Vitamin D3 receptor (Homo sapiens) (UniProt P11473); experiment: qHTS assay to identify small molecule agonists of the vitamin D receptor (VDR) signaling pathway (AID 743222; calls by dose curve)
Chain of Vitamin D3 receptor (Homo sapiens) (P11473 whole entry, looked up): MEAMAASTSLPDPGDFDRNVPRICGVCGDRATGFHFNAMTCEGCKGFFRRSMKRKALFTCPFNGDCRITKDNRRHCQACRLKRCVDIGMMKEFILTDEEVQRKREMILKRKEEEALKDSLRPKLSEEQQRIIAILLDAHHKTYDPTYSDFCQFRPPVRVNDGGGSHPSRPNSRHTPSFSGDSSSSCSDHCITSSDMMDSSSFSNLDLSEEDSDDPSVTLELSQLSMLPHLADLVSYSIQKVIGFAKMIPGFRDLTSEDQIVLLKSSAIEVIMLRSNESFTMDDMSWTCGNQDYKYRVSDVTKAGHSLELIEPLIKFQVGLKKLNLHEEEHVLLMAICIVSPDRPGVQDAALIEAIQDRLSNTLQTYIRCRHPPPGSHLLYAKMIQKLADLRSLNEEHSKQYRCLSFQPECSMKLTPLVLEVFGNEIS
Method in brief: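 VDR-bla cells were plated 4 h at 37C/5% CO2, then exposed to compounds in DMSO for 16 h. After LiveBLAzer B/G FRET substrate addition and 2 h at room temperature, beta-lactamase reporter fluorescence was read.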

[16] = target: Vitamin D3 receptor (Homo sapiens) (UniProt P11473); experiment: qHTS assay to identify small molecule antagonists of the vitamin D receptor (VDR) signaling pathway (AID 743223; active means well fitted inhibition curve with a large enough effect in the signal ratio in the repeat runs, not every such curve was filed as active; the % refers to the signal ratio)
Method in brief: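 Cells carrying a VDR-driven beta-lactamase reporter (VDR-bla) were co-treated with compound and 3 nM final 1alpha,25-dihydroxyvitamin D3 for 16 h at 37C; reporter activity was measured as FRET substrate fluorescence after 2 h at room temperature.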

[17] = qHTS assay to identify small molecule antagonists of the peroxisome proliferator-activated receptor delta (PPARd) signaling pathway - cell viability counter screen (AID 743213); further: nearly all actives have a fitted effect of over 50% in size
Method in brief: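 Luminescence from CellTiter-Glo, added after the bla read and incubated 30 min at room temperature, gives viability of HEK293H PPARd-bla cells exposed to compounds for 17 h at 37 C with 300 nM L165041.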

[18] = target: Peroxisome proliferator-activated receptor delta (Homo sapiens) (UniProt Q03181); experiment: qHTS assay to identify small molecule agonists of the peroxisome proliferator-activated receptor delta (PPARd) signaling pathway (AID 743212; calls by dose curve)
Method in brief: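 A PPARd-bla HEK293H line with beta-lactamase under an Upstream Activator Sequence is treated with compounds at 37 C. Substrate loading for 2 h at room temperature precedes the fluorescence measurement.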

[19] = target: Bile acid receptor (Homo sapiens) (UniProt Q96RI1); experiment: qHTS assay to identify small molecule agonists of the farnesoid-X-receptor (FXR) signaling pathway (AID 743220; active means well fitted activation curve with a large enough effect in the signal ratio in the repeat runs, not every such curve was filed as active; the % refers to the signal ratio)
Chain of Bile acid receptor (Homo sapiens) (Q96RI1 whole entry, looked up): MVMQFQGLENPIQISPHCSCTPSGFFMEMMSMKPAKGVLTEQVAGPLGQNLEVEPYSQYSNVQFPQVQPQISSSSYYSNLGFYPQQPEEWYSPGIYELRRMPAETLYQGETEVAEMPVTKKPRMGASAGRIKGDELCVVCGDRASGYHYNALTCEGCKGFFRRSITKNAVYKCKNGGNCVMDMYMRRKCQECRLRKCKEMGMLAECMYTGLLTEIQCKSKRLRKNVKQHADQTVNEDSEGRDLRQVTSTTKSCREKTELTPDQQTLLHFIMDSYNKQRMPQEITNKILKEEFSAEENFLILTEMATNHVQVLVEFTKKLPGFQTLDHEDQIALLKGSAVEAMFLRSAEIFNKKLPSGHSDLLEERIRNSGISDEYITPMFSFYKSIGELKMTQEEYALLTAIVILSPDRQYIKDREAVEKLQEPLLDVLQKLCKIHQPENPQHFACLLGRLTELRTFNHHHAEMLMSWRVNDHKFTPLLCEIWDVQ
Method in brief: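 Beta-lactamase reporter under UAS control in GeneBLAzer FXR HEK 293T cells (5000/well) measured with LiveBLAzer FRET substrate after 2 h at room temperature. Compound exposure lasted 16 h at 37C.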

[20] = target: Bile acid receptor (Homo sapiens) (UniProt Q96RI1); experiment: qHTS assay to identify small molecule antagonists of the farnesoid-X-receptor (FXR) signaling pathway (AID 743217; active means well fitted inhibition curve with a large enough effect in the signal ratio in the repeat runs, not every such curve was filed as active; the % refers to the signal ratio)
Method in brief: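 FXR-UAS-bla HEK 293T cells pre-incubated 5 h at 37 °C, then exposed to compounds with chenodeoxycholic acid (50 uM final) for 16 h at 37 °C. Beta-lactamase reporter read by LiveBLAzer B/G FRET substrate fluorescence after 2 h at room temperature.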

Measured: Potency

CC(C)c1ccc(S(=O)(=O)O)cc1
not listed: [14] | [15] | [16] | [17] | [18] | [19] | [20]
inactive: all other assays above

O=C(O)CCCC[C@@H]1SC[C@@H]2NC(=O)N[C@@H]21
not listed: [17] | [18] | [19] | [20]
inactive: all other assays above

O=[N+]([O-])c1ccc(/C=C/c2ccc([N+](=O)[O-])cc2S(=O)(=O)O)c(S(=O)(=O)O)c1
not listed: [14] | [18] | [19] | [20]
inactive: all other assays above

FC(F)(F)c1ccc(Cl)c(Cl)c1
not listed: [16] | [17] | [18] | [19] | [20]
inactive: all other assays above

N[C@@H](Cc1cc(I)c(Oc2cc(I)c(O)c(I)c2)c(I)c1)C(=O)O
active: [2] 13.8 µM
not listed: [5] | [19] | [20]
inactive: all other assays above

Cc1cccnc1
not listed: [14] | [17] | [18] | [19] | [20]
inactive: all other assays above

Fc1ccc(Br)cc1
not listed: [14] | [18] | [19] | [20]
inactive: all other assays above

Cc1ccc(S(N)(=O)=O)cc1
not listed: [14] | [18] | [20]
inactive: all other assays above

C=CCOC(=O)c1ccccc1C(=O)OCC=C
not listed: [14] | [15] | [16] | [18]
inactive: all other assays above
